Test results from PubChem BioAssay (Tox21).
Inconclusive results are not listed. Unmarked numbers belong to inactive results. The call rests on the fitted dose curve.

Experiment: qHTS assay to identify small molecule agonists or antagonists of the thyroid stimulating hormone receptor (TSHR) signaling pathway - wild type cell line counter screen (AID 1259384)
Settings: HEK293 wild type, cAMP HTRF counter-screen, hits give high values; series mostly up to 92.4 µM; cAMP activity change: at the top concentration
Source text: U.S. Tox21 Program National Center for Advancing Translational Sciences [NCATS] NIH Chemical Genomics Center [NCGC] U.S. Environmental Protection Agency [EPA] National Institutes of Environmental Health Sciences [NIEHS] National Toxicology Program [NTP] U.S. Food and Drug Administration [FDA] Tox21 Assay Overview: TSHR is the receptor for thyrotropin (thyroid stimulating hormone or TSH), a member of the glycoprotein hormone family. TSH is released by the anterior pituitary gland and is the main regulator of thyroid gland growth and development. Upon binding circulating thyrotropin, a G-protein signal cascade activates adenylyl cyclase and […] cAMP concentration is increased. cAMP is a key second messenger involved extensively in cellular signal transduction pathways associated with the majority of G-protein coupled receptors (GPCRs). The activation of these GPCRs by neurotransmitters, lipids, nucleotides, peptides and hormones results in the activation or the inhibition of plasma membrane-bound adenylate cyclase through heterotrimeric G-proteins. A cell-based TSHR-Hek293 assay can be used to identify TSHR agonists. To eliminate the false positive compounds identified from screening a cell-based TSHR-Hek293 cell line, cAMP assay in a wild type Hek293 cells was used as a counter screening.
Tox21 Assay Protocol Summary: Hek293 cells (wild type) were dispensed at 800 cells/4 uL/well in 1536-well white plates using a Multidrop dispenser. After the assay plates were incubated at a 37 C/5% CO2 incubator for 18 hrs, 23 nL of compounds dissolved in DMSO, positive controls or DMSO only was transferred to the assay plate by a pin tool, followed by 1 ul medium containing Ro20-1724. After 30 min of incubation at room temperature, 2.5 ul/well of cAMP-d2 and 2.5 ul/well of anti-cAMP-cryptate were added respectively into the assay plates using a Flying Reagent Dispenser. The plates were incubated at room temperature for 1 hr. The fluorescence intensity in the plates was measured using an Envision plate reader. Each test compound was measured at 15 concentrations and in triplicates.
On the % scale 0 is the no-effect control and ±100 the full control effect.

Row | Structure (SMILES) | cAMP activity change
1 | CC(C)Nc1cccnc1N1CCN(C(=O)c2cc3cc(NS(C)(=O)=O)ccc3[nH]2)CC1 | 0.241% [at 42.5 µM]
2 | CC(C)C(O)(c1ccc(OC(F)(F)F)cc1)c1cncnc1 (stereo not given) | 1.02%
3 | O=C1NC(=O)c2cc([N+](=O)[O-])ccc21 | -0.954%
4 | CC(=O)NC1(c2cccc(F)c2)CCN(CC[C@@]2(c3ccc(Cl)c(Cl)c3)CN(c3ccccc3)C(=O)CO2)CC1 | -0.0314%
5 | Cc1ccc(Cl)c(Nc2ccccc2C(=O)O)c1Cl | -1.81% [at 42.5 µM]
6 | CCOC(=O)c1ccccc1C(=C1C=C(Br)C(=O)C(Br)=C1)c1cc(Br)c(O)c(Br)c1 | 0.0378% [at 42.5 µM]
7 | C[C@@H](O)[C@H]1C(=O)N2C(C(=O)O)=C([C@H]3CCCO3)S[C@H]12 | -6.31% [at 42.5 µM]
8 | Cc1cc(C)cc(N)c1 | -0.0805%
9 | CC(C)(O)c1ccc(CNC(=O)c2cccnc2Oc2ccc3nonc3c2)cc1 | 0.361%
10 | C/C=C\C/C=C/CCCCCCCCOC(C)=O | 7.23%
11 | Cc1cscn1 | -1.43%
12 | CCCCCCCCOc1ccc(C(=O)O)cc1 | -0.289%
13 | O=C1Cc2ccccc2N1c1c(Cl)cccc1Cl | -2.98%
14 | CN1CCCN=C1COC(=O)C(O)(c1ccccc1)C1CCCCC1 (stereo not given) | -2.82% [at 42.5 µM]
15 | CCCCCCCC/C=C\CCCCCCCCO | -0.0032%
16 | CCCCCCCCCI | -0.222%
17 | CC(=O)Oc1ccc([N+](=O)[O-])cc1CCl | -1.39%
18 | CCOC(=O)c1ccc(OCCN2C[C@H](O)[C@@H](O)[C@H](O)[C@H]2CO)cc1 | 1.76% [at 42.5 µM]
19 | CC(CN(C)C)C(C)(O)Cc1ccc(Cl)cc1 (stereo not given) | 4.78% [at 42.5 µM]
20 | CCCCCC#CC(=O)OC | 2.9%

Row | Structure (SMILES) | cAMP activity change
21 | Brc1cc(Br)c(Oc2cc(Br)c(Br)cc2Br)cc1Br | -0.0306% [at 42.5 µM]
22 | O=C(CCCN1CC=C(n2c(=O)[nH]c3ccccc32)CC1)c1ccc(F)cc1 | 0.283% [at 42.5 µM]
23 | C=C1CCC2CC1C2(C)C (stereo not given) | 4.28%
24 | CCOC(=O)c1ccc(O)c(O)c1 | -9.07% [at 42.5 µM]
25 | CN1C(=O)N(c2ccccc2Br)Cc2cnc(Nc3ccc4c(c3)OCC(CO)O4)nc21 (stereo not given) | -1.73%
26 | O=C(/C=C/c1ccccc1)OCCc1ccccc1 | 0.0235%
27 | CO[C@]1(NC(=O)CSC(F)F)C(=O)N2C(C(=O)O)=C(CSc3nnnn3CCO)CO[C@H]21 | 0.125% [at 42.5 µM]
28 | O=C1Cc2cc(Cl)ccc2N1 | -6.21% [at 42.5 µM]
29 | CC[C@]1(O)C[C@H]2CN(CCc3c([nH]c4ccccc34)[C@@](C(=O)OC)(c3cc4c(cc3OC)N(C=O)[C@H]3[C@@](O)(C(=O)OC)[C@H](OC(C)=O)[C@]5(CC)C=CCN6CC[C@]43[C@@H]65)C2)C1 | -5.94% [at 42.5 µM]
30 | C=CCc1ccccc1OCC(O)CNC(C)C (stereo not given) | -2.9% [at 42.5 µM]
31 | CCC=CC#N | 2.49%
32 | Clc1cc(Cl)nc(Cl)n1 | -0.0306%
33 | CC(C)=CC(=O)C=C(C)C | 0.492%
34 | Clc1ccc(Nc2nnc(Cc3ccncc3)c3ccccc23)cc1 | -1.13% [at 42.5 µM]
35 | CCOC(=O)OC(C)OC(=O)[C@@H]1N2C(=O)[C@@H](NC(=O)[C@H](N)c3ccccc3)[C@H]2SC1(C)C (stereo not given in full) | 5.35% [at 42.5 µM]
36 | CN(C)CCC=C1c2ccccc2C=Cc2ccccc21 | -3.66% [at 42.5 µM]
37 | CCC(C)COC(=O)CC(C)C (stereo not given) | -3.16%
38 | COc1cc(C(=O)NCCCCCC(=O)O)cc(OC)c1OC | -2.07% [at 42.5 µM]
39 | C=COCC(C)C | -2.53%
40 | CC(C)=CCC/C(C)=C/CC/C(C)=C/CCC(=O)OC/C=C(\C)CCC=C(C)C | 3.19% [at 42.5 µM]
